# Test results published in ChEMBL document CHEMBL2218924, “A broad activity screen in support of a chemogenomic map for kinase signalling research and drug discovery” (Biochem J, 2013).
# Legend:
# [1] = target: T1, Protein kinase C zeta type (Homo sapiens) (UniProt Q05513); conditions: at 1 µM
# T1 sequence (whole entry): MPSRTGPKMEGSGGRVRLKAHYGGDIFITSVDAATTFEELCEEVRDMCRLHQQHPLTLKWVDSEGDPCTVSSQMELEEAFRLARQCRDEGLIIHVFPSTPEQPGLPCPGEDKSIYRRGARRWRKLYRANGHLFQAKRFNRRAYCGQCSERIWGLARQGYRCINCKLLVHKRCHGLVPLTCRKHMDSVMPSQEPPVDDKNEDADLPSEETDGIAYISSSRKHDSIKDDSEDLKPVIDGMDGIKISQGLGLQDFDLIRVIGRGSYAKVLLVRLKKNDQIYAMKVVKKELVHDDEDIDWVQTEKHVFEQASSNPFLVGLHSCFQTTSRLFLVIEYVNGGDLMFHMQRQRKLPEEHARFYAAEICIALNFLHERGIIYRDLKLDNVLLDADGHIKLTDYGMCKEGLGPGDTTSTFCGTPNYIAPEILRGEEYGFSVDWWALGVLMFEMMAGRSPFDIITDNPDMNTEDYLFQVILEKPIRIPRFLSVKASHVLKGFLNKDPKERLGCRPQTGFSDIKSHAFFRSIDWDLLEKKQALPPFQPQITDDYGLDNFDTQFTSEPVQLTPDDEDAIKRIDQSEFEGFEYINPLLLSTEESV
# [2] = target: T2, Mitogen-activated protein kinase kinase kinase 5 (Homo sapiens) (UniProt Q99683); conditions: at 10 µM
# T2 sequence (whole entry): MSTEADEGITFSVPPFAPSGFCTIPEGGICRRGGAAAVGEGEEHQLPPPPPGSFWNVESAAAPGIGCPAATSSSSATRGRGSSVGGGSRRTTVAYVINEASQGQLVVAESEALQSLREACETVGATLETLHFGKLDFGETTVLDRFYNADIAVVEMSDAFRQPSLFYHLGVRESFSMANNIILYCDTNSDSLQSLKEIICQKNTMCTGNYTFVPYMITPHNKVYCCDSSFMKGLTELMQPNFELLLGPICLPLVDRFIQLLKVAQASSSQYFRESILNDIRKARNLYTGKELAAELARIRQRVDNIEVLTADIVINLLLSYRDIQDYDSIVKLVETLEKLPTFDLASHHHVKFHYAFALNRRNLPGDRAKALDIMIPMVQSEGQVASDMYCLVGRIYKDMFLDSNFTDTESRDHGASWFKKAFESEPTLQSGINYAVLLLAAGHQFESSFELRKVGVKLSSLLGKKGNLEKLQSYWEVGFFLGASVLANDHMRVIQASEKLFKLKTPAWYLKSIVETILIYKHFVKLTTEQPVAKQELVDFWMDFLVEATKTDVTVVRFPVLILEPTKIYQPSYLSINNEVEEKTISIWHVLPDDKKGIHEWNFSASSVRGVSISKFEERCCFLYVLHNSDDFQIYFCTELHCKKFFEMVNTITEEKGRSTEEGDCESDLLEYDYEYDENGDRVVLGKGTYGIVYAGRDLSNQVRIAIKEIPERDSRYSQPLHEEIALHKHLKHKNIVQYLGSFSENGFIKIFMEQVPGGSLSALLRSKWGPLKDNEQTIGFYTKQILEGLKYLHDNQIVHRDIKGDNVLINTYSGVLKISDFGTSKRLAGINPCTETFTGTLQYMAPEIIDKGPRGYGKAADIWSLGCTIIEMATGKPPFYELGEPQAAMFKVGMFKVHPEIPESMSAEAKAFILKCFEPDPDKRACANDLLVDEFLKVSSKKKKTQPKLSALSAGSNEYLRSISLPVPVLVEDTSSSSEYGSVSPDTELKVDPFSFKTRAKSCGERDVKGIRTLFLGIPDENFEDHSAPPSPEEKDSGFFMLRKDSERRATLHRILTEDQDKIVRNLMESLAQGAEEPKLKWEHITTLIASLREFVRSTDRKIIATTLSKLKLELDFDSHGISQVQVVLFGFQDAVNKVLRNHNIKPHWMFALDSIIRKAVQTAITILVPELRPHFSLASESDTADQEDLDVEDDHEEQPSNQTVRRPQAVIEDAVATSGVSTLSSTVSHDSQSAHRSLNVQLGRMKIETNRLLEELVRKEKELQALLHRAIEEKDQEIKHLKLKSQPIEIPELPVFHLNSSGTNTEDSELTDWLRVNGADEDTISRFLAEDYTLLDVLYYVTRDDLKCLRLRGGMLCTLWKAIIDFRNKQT
# [3] = target: Tyrosine-protein kinase ABL1 (Homo sapiens) (UniProt P00519); conditions: at 1 µM
# [4] = target: Tyrosine-protein kinase ABL1 (Homo sapiens) (UniProt P00519); conditions: at 10 µM
# [5] = target: Tyrosine-protein kinase ABL2 (Homo sapiens) (UniProt P42684); conditions: at 1 µM
# [6] = target: Tyrosine-protein kinase ABL2 (Homo sapiens) (UniProt P42684); conditions: at 10 µM
# [7] = target: T3, Aurora kinase A (Homo sapiens) (UniProt O14965); conditions: at 1 µM
# T3 sequence (whole entry): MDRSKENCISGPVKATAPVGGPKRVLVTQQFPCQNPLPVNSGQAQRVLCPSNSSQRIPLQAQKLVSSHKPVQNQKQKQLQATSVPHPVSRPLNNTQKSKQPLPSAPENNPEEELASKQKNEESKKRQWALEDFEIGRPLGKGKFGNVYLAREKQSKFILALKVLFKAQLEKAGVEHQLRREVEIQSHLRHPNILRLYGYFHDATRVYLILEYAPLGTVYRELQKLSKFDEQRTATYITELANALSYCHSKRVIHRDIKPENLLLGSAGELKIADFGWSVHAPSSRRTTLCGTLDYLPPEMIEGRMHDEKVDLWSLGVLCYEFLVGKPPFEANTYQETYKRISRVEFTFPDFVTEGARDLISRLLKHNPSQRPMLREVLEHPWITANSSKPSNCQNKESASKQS
# [8] = target: T3, Aurora kinase A (Homo sapiens); conditions: at 10 µM
# [9] = target: Aurora kinase B (Homo sapiens) (UniProt Q96GD4); conditions: at 1 µM
# [10] = target: Aurora kinase B (Homo sapiens) (UniProt Q96GD4); conditions: at 10 µM
# Aurora kinase B (Homo sapiens), sequence (Q96GD4 whole entry): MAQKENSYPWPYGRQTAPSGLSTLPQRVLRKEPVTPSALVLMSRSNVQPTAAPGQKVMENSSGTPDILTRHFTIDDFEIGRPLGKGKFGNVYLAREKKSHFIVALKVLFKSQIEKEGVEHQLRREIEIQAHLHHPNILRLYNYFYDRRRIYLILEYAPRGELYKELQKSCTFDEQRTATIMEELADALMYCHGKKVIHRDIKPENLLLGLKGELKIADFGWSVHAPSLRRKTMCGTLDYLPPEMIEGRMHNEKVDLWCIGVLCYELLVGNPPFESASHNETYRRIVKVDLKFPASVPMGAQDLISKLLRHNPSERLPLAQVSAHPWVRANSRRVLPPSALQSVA
# Tyrosine-protein kinase ABL1 (Homo sapiens), sequence (P00519 whole entry): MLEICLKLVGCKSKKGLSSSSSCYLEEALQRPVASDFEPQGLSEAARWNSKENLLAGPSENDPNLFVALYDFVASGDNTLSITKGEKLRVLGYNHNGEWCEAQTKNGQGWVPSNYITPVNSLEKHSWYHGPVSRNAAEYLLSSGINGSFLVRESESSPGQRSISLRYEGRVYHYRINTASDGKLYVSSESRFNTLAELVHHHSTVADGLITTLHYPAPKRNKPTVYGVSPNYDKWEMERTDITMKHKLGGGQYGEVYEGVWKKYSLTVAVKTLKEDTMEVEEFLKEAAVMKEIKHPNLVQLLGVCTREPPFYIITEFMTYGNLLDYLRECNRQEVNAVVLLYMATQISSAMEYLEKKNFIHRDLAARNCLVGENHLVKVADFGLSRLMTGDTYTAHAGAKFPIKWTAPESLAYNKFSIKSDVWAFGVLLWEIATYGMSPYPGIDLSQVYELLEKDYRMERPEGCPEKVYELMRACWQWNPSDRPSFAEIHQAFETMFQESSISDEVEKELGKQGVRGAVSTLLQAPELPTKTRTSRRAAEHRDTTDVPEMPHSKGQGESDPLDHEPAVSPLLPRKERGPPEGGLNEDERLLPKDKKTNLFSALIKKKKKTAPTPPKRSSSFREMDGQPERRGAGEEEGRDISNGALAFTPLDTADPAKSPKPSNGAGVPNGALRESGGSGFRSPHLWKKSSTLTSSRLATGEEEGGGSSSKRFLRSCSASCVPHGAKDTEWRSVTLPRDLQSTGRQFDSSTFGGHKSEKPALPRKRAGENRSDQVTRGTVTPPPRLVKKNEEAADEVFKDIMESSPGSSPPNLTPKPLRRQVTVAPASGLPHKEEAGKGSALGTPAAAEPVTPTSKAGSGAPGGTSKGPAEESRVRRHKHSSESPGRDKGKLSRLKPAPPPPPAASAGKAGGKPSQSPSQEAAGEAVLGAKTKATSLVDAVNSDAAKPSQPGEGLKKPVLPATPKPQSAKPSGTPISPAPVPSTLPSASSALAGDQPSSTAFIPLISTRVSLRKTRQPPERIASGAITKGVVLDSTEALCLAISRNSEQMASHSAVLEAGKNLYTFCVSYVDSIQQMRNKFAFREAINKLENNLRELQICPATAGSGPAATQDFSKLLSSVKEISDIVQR
# Tyrosine-protein kinase ABL2 (Homo sapiens), sequence (P42684 whole entry): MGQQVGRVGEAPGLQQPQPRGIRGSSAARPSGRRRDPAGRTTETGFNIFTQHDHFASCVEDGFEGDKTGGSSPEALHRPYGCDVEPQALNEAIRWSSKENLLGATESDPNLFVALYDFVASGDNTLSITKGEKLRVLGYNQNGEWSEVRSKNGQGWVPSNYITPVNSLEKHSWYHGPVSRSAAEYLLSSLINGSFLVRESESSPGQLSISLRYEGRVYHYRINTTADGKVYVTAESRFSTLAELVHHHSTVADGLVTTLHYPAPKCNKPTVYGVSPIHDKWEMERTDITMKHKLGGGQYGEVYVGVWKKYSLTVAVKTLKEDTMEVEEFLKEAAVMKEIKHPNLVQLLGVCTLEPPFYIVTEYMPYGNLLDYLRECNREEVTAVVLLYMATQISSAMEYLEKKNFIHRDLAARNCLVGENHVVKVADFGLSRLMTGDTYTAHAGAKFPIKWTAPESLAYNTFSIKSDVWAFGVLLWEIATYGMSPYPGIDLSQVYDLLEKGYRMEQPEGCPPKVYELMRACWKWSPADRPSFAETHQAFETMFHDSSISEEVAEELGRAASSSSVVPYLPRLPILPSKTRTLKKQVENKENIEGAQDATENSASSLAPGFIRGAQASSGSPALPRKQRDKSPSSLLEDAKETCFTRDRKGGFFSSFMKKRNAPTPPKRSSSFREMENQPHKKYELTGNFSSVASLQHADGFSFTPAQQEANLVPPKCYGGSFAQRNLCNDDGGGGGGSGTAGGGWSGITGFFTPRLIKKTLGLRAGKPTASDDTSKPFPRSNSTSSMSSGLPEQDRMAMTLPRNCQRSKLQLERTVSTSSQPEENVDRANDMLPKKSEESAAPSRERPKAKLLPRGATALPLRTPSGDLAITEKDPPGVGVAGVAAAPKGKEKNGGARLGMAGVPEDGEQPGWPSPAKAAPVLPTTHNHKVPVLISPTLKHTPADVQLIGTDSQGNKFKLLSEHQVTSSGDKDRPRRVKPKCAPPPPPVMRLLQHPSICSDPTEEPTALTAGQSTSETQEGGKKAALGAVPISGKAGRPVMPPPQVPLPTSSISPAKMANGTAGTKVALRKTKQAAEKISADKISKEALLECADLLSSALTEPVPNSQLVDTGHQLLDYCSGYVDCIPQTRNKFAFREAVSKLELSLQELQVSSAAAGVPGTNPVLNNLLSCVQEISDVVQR
SMILES,residual activity [1],residual activity [2],residual activity [3],residual activity [4],residual activity [5],residual activity [6],residual activity [7],residual activity [8],residual activity [9],residual activity [10]
Cc1ccc(S(=O)(=O)/C=C/C#N)cc1,102% (inactive),115%,104%,97%,91%,97%,118%,103%,105%,88%
c1ccc(-c2n[nH]c3c2oc2ccccc23)cc1,99% (inactive),90%,96%,77%,115%,93%,53%,31%,39%,4%
O=C1NC(=O)/C(=C\c2ccc3nccnc3c2)S1,104% (inactive),80%,100%,81%,89%,86%,94%,46%,71%,39%
O=C1Nc2ccccc2/C1=C1/Nc2ccccc2/C1=N\OCCC(O)CO (stereo not given),95% (inactive),29%,61%,43%,45%,18%,7%,3%,-1%,-1%
O=c1c2ccccc2[nH]c(=S)n1CCN1CCC(=C(c2ccc(F)cc2)c2ccc(F)cc2)CC1,101% (inactive),116%,86%,124%,93%,74%,119%,108%,95%,115%
O=C(Nc1cccc(Nc2cc(Nc3cccc(C(F)(F)F)c3)ncn2)c1)C1CC1,101% (inactive),104%,84%,104%,92%,90%,95%,82%,68%,30%
N#C/C(=C(\N)Sc1ccc(N)cc1)c1ccccc1C(F)(F)F,105% (inactive),103%,94%,87%,88%,82%,75%,70%,26%,15%
O=Nc1c(-c2c(O)[nH]c3ccccc23)[nH]c2ccccc12,101% (inactive),7%,49%,16%,30%,28%,7%,0%,1%,-2%
CC(C)n1cnc2c(NCc3ccccc3)nc(NCCCO)nc21,98% (inactive),102%,96%,81%,93%,89%,109%,114%,99%,85%
CCN(CC)C(=O)c1ccc(Nc2nc(OCC3CCCCC3)c3nc[nH]c3n2)cc1,96% (inactive),24%,46%,6%,52%,9%,1%,5%,-1%,0%
COc1cc2ncnc(Nc3ccc(Oc4ccccc4)cc3)c2cc1OC,108% (inactive),73%,61%,75%,82%,93%,52%,30%,28%,9%
CC(=O)O/N=C1\C(=C2\C(=O)Nc3cc(Br)ccc32)Nc2ccccc21,108% (inactive),94%,60%,7%,31%,4%,41%,17%,19%,6%
CC[n+]1c(/C=C/N(C)c2ccccc2)n(-c2ccccc2)c2ccc(-c3nc4ccccc4s3)cc21,107% (inactive),102%,115%,146%,112%,85%,117%,139%,139%,91%
Oc1ccc(Nc2nc(-c3ccc(Cl)cc3)cs2)cc1,115% (inactive),105%,94%,75%,101%,72%,115%,122%,124%,71%
Nc1ccc2ncnc(NCCc3ccc(Oc4ccccc4)cc3)c2c1,108% (inactive),80%,100%,101%,104%,78%,102%,110%,41%,11%
Nc1n[nH]c2nnc(-c3c(-c4ccccc4)nn4ccccc34)cc12,116% (inactive),100%,64%,19%,66%,18%,105%,92%,91%,41%
Oc1ccc(-c2nc(-c3ccc(F)cc3)c(-c3ccncc3)[nH]2)cc1,113% (inactive),80%,98%,95%,78%,41%,105%,89%,69%,58%

SMILES,residual activity [1],residual activity [2],residual activity [3],residual activity [4],residual activity [5],residual activity [6],residual activity [7],residual activity [8],residual activity [9],residual activity [10]
COc1ccc(C(=O)Nc2sc3c(c2C(N)=O)CCCC3)cc1OC,96% (inactive),109%,87%,86%,126%,101%,93%,96%,69%,46%
C[C@@H](N)[C@H]1CC[C@H](C(=O)Nc2ccncc2)CC1,103% (inactive),96%,113%,101%,107%,100%,95%,89%,73%,82%
COc1ccc(S(=O)(=O)N(CCO)c2ccccc2CN(C)C/C=C/c2ccc(Cl)cc2)cc1,111% (inactive),90%,92%,118%,116%,87%,122%,127%,90%,95%
O=C1NC(=O)c2c1c1c3ccccc3[nH]c1c1[nH]c3cc(Br)ccc3c21,98% (inactive),86%,98%,82%,109%,87%,93%,75%,5%,4%
CN(C)CCCn1cc(C2=C(c3c[nH]c4ccccc34)C(=O)NC2=O)c2ccccc21,72% (inactive),108%,108%,108%,90%,76%,100%,80%,31%,7%
O=[N+]([O-])c1ccc(-c2nc(-c3ccc(F)cc3)c(-c3ccncc3)[nH]2)cc1,113% (inactive),100%,95%,95%,82%,46%,103%,109%,114%,90%
Cc1cc2ncc(-c3ccccc3)nc2cc1C,106% (inactive),83%,92%,87%,96%,103%,77%,96%,87%,75%
Nc1nc(Nc2ccc(S(N)(=O)=O)cc2)nn1C(=S)Nc1c(F)cccc1F,75% (inactive),-1%,-5%,-5%,-2%,-2%,1%,10%,0%,0%
O=C1NC(=O)c2cc(Nc3ccc(F)cc3)c(Nc3ccc(F)cc3)cc21,101% (inactive),92%,85%,87%,90%,58%,89%,79%,124%,120%
CO[C@H]1[C@@H](OC)C[C@H](C)[C@@H](OC)C2=CC(=O)C=C(NC(=O)/C(C)=C/C=C/[C@H](OC)[C@@H](OC(N)=O)/C(C)=C/[C@@H]1C)C2=O,104% (inactive),99%,94%,68%,111%,105%,77%,86%,72%,68%
CC(C)n1cnc2/c(=N/c3cccc(Cl)c3)nc(NCCO)[nH]c21,100% (inactive),86%,73%,25%,52%,10%,88%,47%,13%,3%
CO[C@H]1C[C@@H]2CC[C@@H](C)[C@@](O)(O2)C(=O)C(=O)N2CCCC[C@H]2C(=O)O[C@H]([C@H](C)C[C@@H]2CC[C@@H](O)[C@H](OC)C2)CC(=O)[C@H](C)/C=C(\C)[C@@H](O)[C@@H](OC)C(=O)[C@H](C)C[C@H](C)/C=C/C=C/C=C/1C,96% (inactive),96%,91%,139%,119%,118%,87%,118%,92%,73%
N#Cc1cnc2cnc(NCc3cccnc3)cc2c1Nc1ccc(F)c(Cl)c1,103% (inactive),65%,98%,84%,82%,55%,31%,24%,3%,1%
O=C(O)c1ccc2c3c1cccc3c(=O)n1c3ccccc3nc21,112% (inactive),72%,101%,80%,91%,74%,72%,16%,64%,18%
Cc1nc(-c2ccccc2)c(-c2ccncc2)o1,113% (inactive),85%,26%,33%,62%,45%,122%,86%,44%,25%
O=C1NC(=O)/C(=C/c2ccc3c(c2)OC(F)(F)O3)S1,97% (inactive),97%,103%,79%,94%,98%,90%,57%,74%,64%
CCN(CC)CCCCN1c2ccccc2Oc2ccc(Cl)cc21,114% (inactive),114%,124%,102%,140%,122%,97%,140%,141%,103%
